Assay outcomes deposited in PubChem BioAssay by several laboratories.
Shown are actives, neighbours in structure and some others; about 21% of the full set was active somewhere.
CYP2C19 inhib: blockers of cytochrome P450 2C19 activity – biochemical, luminescence, ADME assay, primary screen | P33261 | CYP2C19 Supersomes, luciferin-H EGE luminescence, 30 min | inhibition, % at 5 µM | 21% of 96,000 active | AID 778, 2007;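 active = CYP2C19 inhibition above a set limit at 5 µM in the primary screen, cut at about 50% in these data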
CYP2C9 inh: blockers of cytochrome P450 2C9 activity – biochemical, luminescence, ADME assay, primary screen; P11712; CYP2C9 Supersomes, luciferin-H conversion; inhibition, % at 5 µM; 20% of 96,000 active; AID 777, 2007;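 active = blocking of liver enzyme CYP2C9 beyond about 50% at 5 µM, limit read from the data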
Target sequence (P11712 whole entry, looked up): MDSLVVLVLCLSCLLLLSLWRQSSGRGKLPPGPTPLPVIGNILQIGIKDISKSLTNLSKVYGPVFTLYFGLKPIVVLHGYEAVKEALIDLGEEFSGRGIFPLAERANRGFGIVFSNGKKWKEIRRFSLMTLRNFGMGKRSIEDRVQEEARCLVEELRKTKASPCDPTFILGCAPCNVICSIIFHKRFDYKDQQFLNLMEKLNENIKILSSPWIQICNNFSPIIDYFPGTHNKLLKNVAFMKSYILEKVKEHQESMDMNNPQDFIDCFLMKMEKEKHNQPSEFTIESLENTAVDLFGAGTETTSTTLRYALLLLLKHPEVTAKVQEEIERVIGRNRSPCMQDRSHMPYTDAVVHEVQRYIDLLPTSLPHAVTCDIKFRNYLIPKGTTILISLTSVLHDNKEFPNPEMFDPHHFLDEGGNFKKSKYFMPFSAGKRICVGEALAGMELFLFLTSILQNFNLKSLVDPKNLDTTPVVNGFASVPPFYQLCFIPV
CYP2C19 act: human CYP2C19 activators, primary screen, biochemical, luminescence; Cytochrome P450 2C19 (Homo sapiens), P33261; recombinant CYP2C19, luciferin-H EGE luminescence; active compounds read high; 0 = fully inhibited enzyme, 1 = untreated enzyme; activation factor at 5 µM; 96,000 tested, under 10 active;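 active = activation factor of at least 2 at 5 µM in the primary screen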
MRP-1 activ: H69AR viability gain despite doxorubicin, primary screen, MRP-1 activator project, H69AR cells, CellTiter-Glo. viability rescue. viability increase, % at 10 µM. 0.61% of 140,000 active. AID 799, 2007;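 active = viability gain under doxorubicin at or above a set limit, the compound median plus 3 SD, cut at about 4.7% in these data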;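 note: MRP-1 overexpressing cells given doxorubicin 25 µM after compound pretreatment; 18-22 h compound pretreatment then 72 h with doxorubicin before readout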
MRP resist rev: reversal of MRP1-mediated doxorubicin resistance, primary screen, H69AR cells, doxorubicin co-treatment. H69AR cells + 2 uM doxorubicin, CellTiter-Glo, 72 h. differential viability (reversal), % at 10 µM. 0.04% of 85,000 active;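 active = viability drop by adding the cancer drug above about 55%, with treated viability meeting a 40% cutoff, limit read from the data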;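 note: larger differential means the compound sensitizes cells more to doxorubicin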
CYP2C9 activ: human CYP2C9 activators, primary screen, biochemical, luminescence. 1.4% of 96,000 active. Cytochrome P450 2C9 (Homo sapiens), P11712. activation factor at 5 µM. recombinant CYP2C9, luciferin-H conversion; active compounds read high; factor 1 = untreated enzyme, 0 = blocked. AID 1024, 2008;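 active = activation factor of 2 or more for CYP2C9 at a 5 µM dose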
Of the large screens only hits and unclear results are named; the others gave an inactive call.

O=C(NCCc1ccc2c(c1)OCO2)C1CCN(S(=O)(=O)c2ccc(Cl)cc2)CC1	none
O=C1CC(N(CCc2ccccc2)C(=S)Nc2cc(Cl)ccc2Cl)C(=O)N1c1c(Cl)cccc1Cl (centres undefined)	CYP2C9 inh 54 (no result: MRP resist rev)
COC(=O)c1ccc(NS(=O)(=O)c2ccc(OC)cc2)cc1	CYP2C9 inh 89
Cc1onc(-c2c(F)cccc2Cl)c1C(=O)Nc1nnc(-c2ccccc2)s1	none
CCCc1nnc(N2C(=O)c3cccc4cccc(c34)C2=O)s1	CYP2C9 activ 3
COc1cnn(-c2cc(Oc3ccc(C)cc3)ncn2)c(=O)c1Cl	CYP2C19 inhib 74.0 (no result: MRP resist rev)
Cc1ccc(C(=O)Oc2oc(-c3ccco3)nc2C=Nc2ccc(Cl)cc2)cc1	none
CCOc1ccccc1N1CCN(S(=O)(=O)c2ccc3c4c(cccc24)C(=O)N3)CC1	CYP2C19 inhib 90.9, CYP2C9 inh 73.4
COc1cc(C(=O)OCC(=O)NCc2ccco2)cc(OC)c1OC	none
CC(=O)Nn1c(-c2ccccc2)cc2ccccc21	none
COc1cc(S(=O)(=O)Nc2ccccc2C)ccc1Cl	CYP2C19 inhib 100, CYP2C9 activ 2
COc1ccc(OC)c(C2=NOC(C(=O)Nc3cccnc3)C2)c1 (centres undefined)	CYP2C19 inhib 76, CYP2C9 activ 2
CSc1nnc([C@@H](NC(=O)OC(C)(C)C)C(C)C)o1	none
CC(C)N=C(NC#N)SCc1ccc(F)cc1	CYP2C19 inhib 95, CYP2C9 inh 63
Cc1cc(NC(=O)CSc2nnc3c(C)cc4cc5c(cc4n23)OCO5)no1	none (no result: MRP-1 activ)
Cc1ccc(C(=O)OCc2nnc(-c3ccccc3)o2)o1	CYP2C19 inhib 79.9
CC1(C)CC(NC(=O)c2coc(=O)c(Br)c2)CC(C)(C)N1	none
Cc1ccc(CC2CC(=O)N(c3cc(C)on3)C2=O)cc1 (centres undefined)	CYP2C19 inhib 54
CSCC[C@H](NC(=O)c1nn(C)c(=O)c2ccccc12)c1nc2ccccc2[nH]1	CYP2C9 inh 94
CCOc1ccc(S(=O)(=O)N2c3ccccc3CC2C)cc1 (centres undefined)	CYP2C19 inhib 52, CYP2C9 inh 94
O=C(CSc1ccc2nnc(-c3ccncc3)n2n1)N1CCc2ccccc21	CYP2C9 inh 50 (no result: MRP-1 activ)
Cn1c(N)c(C(=O)COC(=O)CCc2c[nH]c3ccccc23)c(=O)n(C)c1=O	CYP2C19 inhib 60 (no result: MRP resist rev)
Cc1ccc([N+](=O)[O-])cc1NC(=O)CN1CCC(C)CC1	none (no result: MRP resist rev)
CCOc1ccccc1CNC(=O)c1ccc(Sc2ccc(Cl)cc2)c(NC(C)=O)c1	none (no result: CYP2C19 inhib, CYP2C9 inh, CYP2C19 act, MRP resist rev, CYP2C9 activ)
COc1ccc(Nc2ncnc3c2cnn3Cc2ccccc2)cc1	CYP2C19 inhib 55 (no result: MRP-1 activ)
O=C1/C(=N/n2cnnc2)c2ccccc2N1Cc1ccccc1	CYP2C19 inhib 62.7
CCCCNc1c2c(nc3c(-c4ccccc4)c(C)nn13)CCC2	none
COc1ccc(CCN2C(=O)CC(NNC(=O)c3ccccc3Br)C2=O)cc1OC (centres undefined)	none (no result: CYP2C19 inhib, CYP2C9 inh, CYP2C19 act, MRP resist rev, CYP2C9 activ)
COc1ccc(OC)c(S(=O)(=O)N2CCC(C(=O)NCCc3ccc(OC)c(OC)c3)CC2)c1	CYP2C19 inhib 61
Cc1onc(-c2c(F)cccc2Cl)c1C(=O)N1CCc2ccccc21	CYP2C19 inhib 63
O=C(CSc1nc(C2CC2)nc2sc3c(c12)CCCC3)NCc1ccco1	none
COc1cccc(C2[C@H](C)C3(CCN2C)OCCO3)c1 (some centres undefined)	none (no result: CYP2C19 inhib, CYP2C9 inh, CYP2C19 act, MRP resist rev, CYP2C9 activ)
NC(=O)C1=NOC(CNc2ncc(C(F)(F)F)cc2Cl)C1 (centres undefined)	CYP2C9 activ 2.7
Cc1cc(C(C)(C)C)cc(S(=O)(=O)NCC(=O)O)c1C	CYP2C9 activ 2.3
COc1nc(N(c2ccccc2)c2ccccc2)nc(-n2ccnc2)n1	CYP2C19 inhib 86, CYP2C9 inh 64
O=C(NCCc1ccc(Cl)cc1)C1CCN(C(=O)c2sccc2-n2cccc2)CC1	CYP2C9 inh 52
CCn1c2ccccc2c2nnc(SCC(=O)N3CC(C)OC(C)C3)nc21 (centres undefined)	none
COCCCNC(=O)C1CCCN(C(=O)Nc2ccc(OC)cc2)C1 (centres undefined)	none
COc1cc(OC)c(S(=O)(=O)N2CCCCC2)cc1S(=O)(=O)N1CCCCC1	CYP2C19 inhib 64
S=C(N=Nc1ccccc1)NNc1ccccc1	none (no result: CYP2C19 inhib, CYP2C9 inh, CYP2C19 act, CYP2C9 activ)
c1ccc(COc2ccc(-c3csnn3)cc2)cc1	CYP2C19 inhib 68 (no result: MRP resist rev)
CCC(C)n1c(SC(C)C#N)nc2ccccc2c1=O (centres undefined)	CYP2C9 inh 70
Cn1c(=O)c2sccc2n2c(CCCC(=O)NCc3ccc4c(c3)OCO4)nnc12	CYP2C19 inhib 77 (no result: MRP resist rev)
CCOc1ccc(N(CC(=O)NCc2cccs2)S(=O)(=O)c2c(C)noc2C)cc1	CYP2C19 inhib 86, CYP2C9 inh 69
COC(=O)c1cc(OC)c(OC)cc1NC(=O)c1oc2ccccc2c1C	none (no result: CYP2C19 inhib, CYP2C9 inh, CYP2C19 act, MRP-1 activ, CYP2C9 activ)
COc1ccc(CNC(=O)OCCN2CCN(Cc3ccccc3)CCC2=O)cc1	none (no result: CYP2C19 inhib, CYP2C9 inh, CYP2C19 act, MRP resist rev, CYP2C9 activ)
CCCC(C(=O)c1ccccc1)n1cncn1 (centres undefined)	none
CCNC(=S)N/N=C/c1ccc(OCC(=O)Nc2ccc(C)cc2)cc1	none (no result: MRP resist rev)
COc1ccc(CNC(=O)c2csnn2)cc1	CYP2C19 inhib 52
CCN(CC)S(=O)(=O)c1cccc(C(=O)Nc2cc(C)cc(C)c2)c1	none
CC1CCCCN1Cc1c(C#N)c2ccccc2n1C (centres undefined)	CYP2C19 inhib 52
Cc1cc2c3c(c1)C1(C(=O)N3C(C)(C)CC2C)C(C#N)=C(N)Oc2cc(O)ccc21 (centres undefined)	CYP2C19 inhib 79.0, CYP2C9 inh 89.7
COCC(C)NS(=O)(=O)c1ccc(NC(=O)C(Cc2ccccc2)NC(N)=O)cc1 (centres undefined)	none
Cc1ccc(-c2nc(-c3cccnc3)sc2CC(=O)Nc2ccc3nc(C)sc3c2)cc1	none (no result: CYP2C19 inhib, CYP2C9 inh, CYP2C19 act, MRP resist rev, CYP2C9 activ)
O=C(CSc1ccc2ccccc2n1)N1CCC(c2noc3ccc(F)cc23)CC1	none (no result: CYP2C19 inhib, CYP2C9 inh, CYP2C19 act, CYP2C9 activ)
O=C(NCc1ccccn1)C1CC(c2ccc(Cl)c(Cl)c2)=NO1 (centres undefined)	none
CCCSc1nc(N)c2c3c(sc2n1)CN(C)CC3	CYP2C19 inhib 81.9 (no result: MRP resist rev)
CCn1c(SCC(=O)Nc2ccc3c(c2)OCCO3)nnc1-c1ccco1	none
Cc1ccc(-c2cc(-c3ccc(C)o3)nc(N)c2C#N)cc1	none
CCC1CCC(C(=O)NC(C(=O)Nc2ccc3c(c2)OCCO3)C(C)C)CC1 (centres undefined)	none (no result: MRP resist rev)
